The record followed here is PubChem BioAssay (EPA / NIEHS).

In assay [1] the target is zebrafish Estrogen Receptor (ER1), esr1 (gene 259252) (UniProt P57717). Kind of assay: ATG_zfER1_XSP2: Attagene TRANS-FACTORIAL Multi-Species (XSP2) HepG2 Assay for zebrafish Estrogen Receptor (ER1) (AID 2283816). Put shortly: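 After 24 h compound exposure, RNA from transfected HepG2 cells was reverse-transcribed and reporter transcripts resolved by capillary electrophoresis. The TRANS format reads exogenous zebrafish ER1-Gal4 chimera activity on GAL4-UAS elements; gain of signal against DMSO.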

Assay [2] addresses chicken Estrogen Receptor (ERa), ESR1 (gene 396099) (UniProt P06212). Description: ATG_chERa_XSP2: Attagene TRANS-FACTORIAL Multi-Species (XSP2) HepG2 Assay for chicken Estrogen Receptor (ERa) (AID 2283817).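 Note: actives raise reporter signal above DMSO so AC50 reflects ER activation.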 The method in brief: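 Exogenous chicken ERa-Gal4 chimera activity was assessed in transfected human liver HepG2 cells after 24 h of treatment. Induced reporter mRNA was quantified fluorescently by capillary electrophoresis, with DMSO as baseline.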

Assay [3] has as its system zebrafish Estrogen Receptor (ER2a), gene 317734. Description: ATG_zfER2a_XSP2: Attagene TRANS-FACTORIAL Multi-Species (XSP2) HepG2 Assay for zebrafish Estrogen Receptor (ER2a) (AID 2283818).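 Note: hits raise reporter mRNA so AC50 reflects activation of zebrafish ER2a.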 The method in brief:
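Multiplexed trans-reporter readout: RT-PCR then capillary electrophoresis of reporter transcripts after 24 h compound treatment. Human HepG2 carries transfected zebrafish ER2a-Gal4 chimera; 3 nM 6-alpha-fluorotestosterone plus 1.5 nM norgestrel present. Induction scored against DMSO.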

In assay [4] the test system is frog Estrogen Receptor (ER), gene 398734. Description: ATG_frER1_XSP2: Attagene TRANS-FACTORIAL Multi-Species (XSP2) HepG2 Assay for frog Estrogen Receptor (ER) (AID 2283821).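 Note: hits raise reporter mRNA above DMSO baseline so potency means agonist or activator.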 Put shortly:
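Gain-of-signal mRNA reporter assay, HepG2 human liver cells, 24 h dosing; transcripts read by fluorescent RT-PCR fragment analysis, DMSO as negative control.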

Assay [5] concerns zebrafish Estrogen Receptor (ER2b), gene 317733. Kind of assay: ATG_zfER2b_XSP2: Attagene TRANS-FACTORIAL Multi-Species (XSP2) HepG2 Assay for zebrafish Estrogen Receptor (ER2b) (AID 2283823).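 Note: fitted upward as reporter gain over DMSO so potency reflects activation.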 Put shortly: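 Read-out: fluorescent reporter mRNA, measured by RT-PCR then capillary electrophoresis after HpaI digestion. HepG2 cells carried transiently transfected multi-reporter TRANS constructs (NR-Gal4 chimeras); 24 h chemical exposure; activity scored upward versus DMSO control.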

Assay [6] relates to frog Estrogen Receptor (ER2), gene 100174814. Description: ATG_frER2_XSP2: Attagene TRANS-FACTORIAL Multi-Species (XSP2) HepG2 Assay for frog Estrogen Receptor (ER2) (AID 2283828). Put shortly:
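Induction of reporter mRNA, baseline set by DMSO, is the endpoint. The panel was run in transfected HepG2 cells over 24 h, with 3 nM 6-alpha-fluorotestosterone and 1.5 nM norgestrel present to stimulate androgen receptor.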

The target of assay [7] is Peroxisome proliferator-activated receptor gamma (Homo sapiens) (UniProt P37231). Kind of assay: ATG_hPPARg_XSP2: Attagene TRANS-FACTORIAL Multi-Species (XSP2) HepG2 Assay for human Peroxisome Proliferator-activated Receptor gamma (PPARg) (AID 2283829).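 Note: actives raise reporter mRNA above DMSO so AC50 reflects PPARg activation.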 The method, then:
ATG_XSP2_multi-species_TRANS is a cell-based, multiplexed assay created by modifying the existing Attagene TRANS-FACTORIAL system to include a panel of nuclear receptors from some or all the following species: human (Homo sapiens), mouse (Mus musculus), frog (Xenopus laevis), zebrafish (Danio rerio), chicken (Gallus gallus), and turtle (Chrysemys picta). The ECOTOX-FACTORIAL format uses HepG2, a human liver cell line, with measurements taken at 24 hours after chemical dosing in a 24-well plate. Xsp2 included 3 nM 6-alpha-fluorotestosterone and 1.5 nM norgestrel to stimulate the androgen receptor.ATG_hPPARg_XSP2 is one of 29 assay components measured or calculated from the ATG_XSP2_multi-species_TRANS assay. It is designed to make measurements of mRNA induction, a form of inducible reporter, as detected with fluorescence intensity signals by Reverse transcription polymerase chain reaction (RT-PCR) and Capillary electrophoresis technology.The assay endpoint ATG_hPPARg_XSP2 was analyzed in the positive analysis fitting direction relative to DMSO as the negative control and baseline of activity. […] Furthermore, this assay endpoint can be referred to as a primary readout, because this assay has produced multiple assay endpoints where this one serves a reporter gene function. […]
Human liver HepG2 cells are transiently transfected with multiple reporter transcription units (MRTUs) in 6-well plates using FuGene 6 reagent (Roche; 3 ml FuGene/1 mg DNA). […] A major difference between the CIS and TRANS system is that in CIS activities of endogenous TFs are measured, whereas the TRANS assay evaluates changes in activities of exogenous, chimeric NR-Gal4 proteins. […] The fragments were purified using Qiaquick PCR columns (Qiagen), analyzed on an ABI 3130xL genetic analyzer (Applied Biosystems) with peak positions identified by using a set of X-rhodamine (ROX)-labeled MapMarker1000 molecular weight standards (BioVentures). […]

In assay [8] the test system is chicken Androgen Receptor (AR), gene 422165. Kind of assay: ATG_chAR_XSP2: Attagene TRANS-FACTORIAL Multi-Species (XSP2) HepG2 Assay for chicken Androgen Receptor (AR) (AID 2283819).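 Note: hits raise reporter mRNA above DMSO so potency is for activation.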 The method in brief: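 Readout is reporter mRNA induction via RT-PCR/capillary electrophoresis after 24 h chemical exposure, positive direction relative to DMSO. Transiently transfected HepG2 express chimeric chicken AR–GAL4; AR stimulated by 3 nM 6-alpha-fluorotestosterone and 1.5 nM norgestrel.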

In assay [9] the target is Estrogen receptor (Homo sapiens) (UniProt P03372). Description: ATG_hERa_XSP2: Attagene TRANS-FACTORIAL Multi-Species (XSP2) HepG2 Assay for human Estrogen Receptor (ERa) (AID 2283827). Put shortly:
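Trans-activation of exogenous human ERa-Gal4 chimera read in HepG2 as reporter transcript after 24 h exposure; medium included 3 nM 6-alpha-fluorotestosterone and 1.5 nM norgestrel. Quantified by RT-PCR with capillary electrophoresis, positive-direction fitting against DMSO.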

A short description of assay [10]: ATG_M_19_XSP2: Attagene TRANS-FACTORIAL Multi-Species (XSP2) HepG2 Assay for M32 Transcription Factor (Internal Marker) (AID 2283822). The method in brief: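 Internal background marker in a multi-species nuclear receptor TRANS panel: transfected HepG2 cells exposed 24 h, with 3 nM 6-alpha-fluorotestosterone and 1.5 nM norgestrel present. Readout is RT-PCR of reporter transcripts resolved by capillary electrophoresis, gain-of-signal versus DMSO.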

The structures appear in SMILES notation. Several values for one entry are separate records, joined by “and”; a condition that tells them apart may be missing. Identical values can stand only once. Inconclusive results are not listed. Where a structure was tested more than once in an assay, its records may differ in their call. Activity calls are given as the source filed them. Rule for the calls: active = hit-call score of the fitted dose curve at least 0.9, where 1 is the maximum; inconclusive = response in the unintended direction; inactive = score below 0.9.

Peroxisome proliferator-activated receptor gamma (Homo sapiens), sequence (P37231 whole entry, looked up): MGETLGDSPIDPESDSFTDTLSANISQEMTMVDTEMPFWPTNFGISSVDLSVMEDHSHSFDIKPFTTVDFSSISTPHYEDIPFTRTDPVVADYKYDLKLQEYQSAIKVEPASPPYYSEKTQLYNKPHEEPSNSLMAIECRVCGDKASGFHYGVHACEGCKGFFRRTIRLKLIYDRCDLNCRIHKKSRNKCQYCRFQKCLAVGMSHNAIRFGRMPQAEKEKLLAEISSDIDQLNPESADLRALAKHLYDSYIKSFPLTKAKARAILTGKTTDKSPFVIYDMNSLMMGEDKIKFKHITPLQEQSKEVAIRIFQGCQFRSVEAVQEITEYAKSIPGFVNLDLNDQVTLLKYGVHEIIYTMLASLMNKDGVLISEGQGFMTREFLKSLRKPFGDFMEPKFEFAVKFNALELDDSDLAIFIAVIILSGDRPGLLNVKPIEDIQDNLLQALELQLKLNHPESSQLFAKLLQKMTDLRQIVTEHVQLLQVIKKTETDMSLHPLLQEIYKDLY
chicken Estrogen Receptor (ERa), ESR1 (gene 396099), sequence (P06212 whole entry, looked up, the tested form may be a part): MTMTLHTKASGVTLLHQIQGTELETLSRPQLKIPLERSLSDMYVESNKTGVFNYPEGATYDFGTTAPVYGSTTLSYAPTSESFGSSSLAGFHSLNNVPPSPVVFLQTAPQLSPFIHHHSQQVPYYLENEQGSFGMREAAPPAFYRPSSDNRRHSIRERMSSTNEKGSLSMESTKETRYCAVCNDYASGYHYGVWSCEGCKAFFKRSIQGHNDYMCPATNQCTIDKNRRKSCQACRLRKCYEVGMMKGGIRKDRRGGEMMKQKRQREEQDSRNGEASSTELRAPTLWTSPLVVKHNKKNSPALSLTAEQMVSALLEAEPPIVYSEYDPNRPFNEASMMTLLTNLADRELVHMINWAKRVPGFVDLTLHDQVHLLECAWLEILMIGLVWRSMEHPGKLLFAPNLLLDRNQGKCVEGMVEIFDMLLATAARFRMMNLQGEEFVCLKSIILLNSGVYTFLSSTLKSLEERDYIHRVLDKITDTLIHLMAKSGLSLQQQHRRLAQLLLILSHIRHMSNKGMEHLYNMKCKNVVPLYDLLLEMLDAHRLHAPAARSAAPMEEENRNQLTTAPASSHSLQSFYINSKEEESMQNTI
zebrafish Estrogen Receptor (ER1), esr1 (gene 259252), sequence (P57717 whole entry, looked up, the tested form may be a part): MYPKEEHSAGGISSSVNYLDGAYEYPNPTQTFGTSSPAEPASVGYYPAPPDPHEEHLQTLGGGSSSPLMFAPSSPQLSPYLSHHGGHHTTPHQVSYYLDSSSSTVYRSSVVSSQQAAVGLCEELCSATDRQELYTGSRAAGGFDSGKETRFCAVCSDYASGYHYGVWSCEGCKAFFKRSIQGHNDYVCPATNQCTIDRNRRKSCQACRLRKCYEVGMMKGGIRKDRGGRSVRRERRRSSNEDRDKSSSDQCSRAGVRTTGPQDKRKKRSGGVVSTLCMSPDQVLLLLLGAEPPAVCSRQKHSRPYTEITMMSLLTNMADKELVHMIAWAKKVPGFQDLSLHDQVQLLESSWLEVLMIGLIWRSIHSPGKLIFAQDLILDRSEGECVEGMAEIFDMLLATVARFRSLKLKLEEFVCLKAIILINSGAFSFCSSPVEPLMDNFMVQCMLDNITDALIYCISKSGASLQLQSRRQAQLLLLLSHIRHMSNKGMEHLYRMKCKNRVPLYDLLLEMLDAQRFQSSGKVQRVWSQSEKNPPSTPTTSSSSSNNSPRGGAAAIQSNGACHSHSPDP
Estrogen receptor (Homo sapiens), sequence (P03372 whole entry, looked up, the tested form may be a part): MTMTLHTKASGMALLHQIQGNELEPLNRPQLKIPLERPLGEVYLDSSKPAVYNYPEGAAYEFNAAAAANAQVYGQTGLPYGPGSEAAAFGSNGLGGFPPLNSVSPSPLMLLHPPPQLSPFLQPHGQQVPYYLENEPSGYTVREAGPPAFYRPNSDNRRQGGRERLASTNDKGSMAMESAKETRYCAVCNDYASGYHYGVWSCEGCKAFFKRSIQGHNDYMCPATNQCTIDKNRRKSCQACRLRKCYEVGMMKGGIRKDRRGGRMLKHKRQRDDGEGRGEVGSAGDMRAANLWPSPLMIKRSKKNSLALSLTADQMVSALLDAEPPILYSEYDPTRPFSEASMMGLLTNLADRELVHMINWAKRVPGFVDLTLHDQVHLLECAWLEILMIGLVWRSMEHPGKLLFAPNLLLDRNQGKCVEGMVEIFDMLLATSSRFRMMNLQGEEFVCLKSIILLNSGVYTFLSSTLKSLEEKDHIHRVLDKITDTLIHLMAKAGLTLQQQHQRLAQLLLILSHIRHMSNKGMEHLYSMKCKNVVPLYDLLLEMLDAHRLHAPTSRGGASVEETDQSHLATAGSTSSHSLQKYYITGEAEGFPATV

As to `Oc1ccc2c(c1)-c1ccccc1C2`, the AC50 in assay [1] was 14.7 µM (active) and 6.87 µM (active); in assay [2], 4.69 µM (active) and 2.17 µM (active); in assay [3] it was 2.55 µM (active); in [4], 4.78 µM (active) and 2.89 µM (active); in [5] it was 21.4 µM (active) and 12.1 µM (active); in [6], 6.95 µM (active) and 3.52 µM (active). For the same compound, the AC50 in assay [7] was 19.8 µM (active) and 28.4 µM (active). The outcome in assay [3] was inactive.
Consider `O=P(OC(CCl)CCl)(OC(CCl)CCl)OC(CCl)CCl`, for which the result in assay [1], in [2], in assay [8], in assay [4], in assay [5] and in [6] was inactive. Further, the figures for the AC50 in [9] and in assay [7] were 7.39 µM (active) and 50.5 µM (active), respectively.
Consider `Clc1nc(Cl)c(Cl)c(Cl)c1Cl`, for which the compound was called inactive in assay [1], in assay [3], in [4], in [10] and in [5]. In addition, the AC50 in assay [2] is 26.6 µM (active) and 86.3 µM (active); in [4] it was 100 µM (active); in assay [5], 184 µM (active); in [6] it was 26 µM (active); in [7] it was 1.04 µM (active) and 14.9 µM (active).
